From PubChem BioAssay (NCI) come the findings set out here.

Each structure is given as a SMILES string. Compounds without any hit were thinned out: in the full panel of roughly 83,000, 20% have a hit.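 Cell lines were cultured in 96-well plates, exposed to a single compound concentration, and assessed for percent growth 48 hours later.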 Unmarked numbers belong to inactive results. Active and inactive are the calls of the source. How the source made its calls: active means growth percent below 10; inactive means the rest.

Common to all, as to experiment: NCI-60 one-dose screen, 48 h (100 = growth as untreated, 0 = no growth, -100 = all killed)
Conditions in all cases: 10 µM unless noted

The subject of assay [1] is T-47D breast.
Assay [2] concerns BT-549 breast.
Assay [3] relates to MDA-MB-435 melanoma.
For assay [4], the system named is SW-620 colon.
Assay [5] deals with HCT-116 colon.
The test system of assay [6] is KM12 colon.
The test system of assay [7] is HCC-2998 colon.
Assay [8] relates to MCF7 breast.

Consider `Cc1ccc(Nc2cc(=S)nc(N)[nH]2)cc1C`, for which the growth in assay [1] is 89.2%; in assay [2] it was 95.9%; in assay [3] it was 103%; in assay [4], 96.7%; in assay [5], 90.1%; in assay [6], 102%.

Take `CN1CCN(C(=O)OCc2nc3c(N4CCOCC4)nc(-c4ccccc4)nc3n2C)CC1`: the growth is -40.7% (active) in assay [1]; -71.1% (active) in assay [2]; -84.1% (active) in assay [3]; -46.4% (active) in assay [4]; -71.6% (active) in assay [5]; -75.4% (active) in assay [7]. In addition, in assay [6], the growth was -61.6% (active).

With `COc1ccc(-c2nc(N=Nc3c(O)[nH]c4ccccc34)nc(N3CCOCC3)c2C#N)cc1`, the growth in assay [1] is 65.4%; in assay [2] it was 62.8%; in assay [3] it was 79.1%; in assay [8] it was 60.6%; in assay [5] it was 29.7%; in assay [7], 95%. The growth in assay [6] was 73.4%.

Consider `BrC(Br)(Br)c1cnc2ccccc2n1`, for which the growth in assay [1] was -49.3% (active); in assay [2], 74.4%; in assay [3], 36.5%; in assay [8] it was 25.8%; in assay [5], -40.3% (active); in assay [7], 43.8%. Also, the growth in assay [6] was 42.7%.

`Clc1cc(Cl)cc(N2N=C(c3cccc(Nc4ccncc4)c3)CC2c2ccc(Br)cc2)c1` (configuration not stated): the growth was 81.1% in assay [1]; 112% in assay [2]; -14.7% (active) in assay [3]; -72.1% (active) in assay [4]; 108% in assay [5]; -34.3% (active) in assay [6].

Turning to `CC(C)(C#N)N1CCN(c2ccccc2Cl)CC1`, the growth in assay [1] was 102%; in assay [2], 98.1%; in assay [3], 97.3%; in assay [8], 106%; in assay [5], 98.4%; in assay [7], 91.4%.

For `COc1nccnn1`, the growth in assay [1] is 107%; in assay [2], 94%; in assay [3], 93%; in assay [8], 103%; in assay [5], 99.2%; in assay [7], 110%. Moreover, the growth in assay [6] was 95.7%.

For `COc1cc(C2CC(c3cccc(Nc4ccncc4)c3)=NN2c2ccccc2)cc(OC)c1OC` (configuration not stated), the growth in assay [1] is 82.3%; in assay [2] it was 59.4%; in assay [3] it was -72.9% (active); in assay [4], -25.9% (active); in assay [5] it was 32%; in assay [7] it was 20.2%. Also, the growth in assay [6] is 7.46% (active).

As for `Fc1ccc2nc3c(cc2c1)CSc1nnc(-c2ccc[nH]c2=S)n1N3`, the growth is 84.1% in assay [1]; 97.7% in assay [2]; 103% in assay [3]; 93.5% in assay [4]; 92.7% in assay [5]; 103% in assay [7]. In addition, the growth in assay [6] was 106%.

For the molecule `COc1ccc(-c2nc3sccn3c2/C=C/C(=O)c2cc(OC)c(OC)c(OC)c2)cc1`, the growth in assay [1] is 30.5%; in assay [2], 46.9%; in assay [3] it was 29.8%; in assay [4], 72.5%; in assay [5], 42%; in assay [7], 71.2%. The growth in assay [6] was 35.8%.

`NC(=O)c1ccc[n+](CC(=O)N2CCN(c3cc4c(cc3F)c(=O)c(C(=O)O)cn4C3CC3)CC2)c1`: the growth in assay [1] is 99.1%; in assay [2], 87.3%; in assay [3] it was 75.2%; in assay [8], 62.4%; in assay [5], 37.1%; in assay [7] it was 115%. Also, the growth in assay [6] is 90.1%.

Consider `CC(=O)NCCCS(=O)(=O)O`, for which the growth was 102% in assay [1]; 110% in assay [2]; 99.9% in assay [3]; 101% in assay [8]; 98.5% in assay [5]; 102% in assay [7]. In assay [6], the growth was 102%.

For `Nc1c(Cl)cc([N+](=O)[O-])cc1Br`, the growth was 97.8% in assay [1]; 97.5% in assay [2]; 91.4% in assay [3]; 99.9% in assay [8]; 105% in assay [5]; 93.7% in assay [7]. The growth in assay [6] was 103%.

For `CC1=CC2(C)/C=C(C)/C=C\CC(O)/C=C3/C=CC(=C4C(=O)OC2(CC1C)C4=O)OC3` (configuration not stated), the growth in assay [1] was -33.9% (active); in assay [2], -17.1% (active); in assay [3] it was -50.1% (active); in assay [8], -21.9% (active); in assay [5], -100% (active); in assay [6] it was 10.2%.

For `CCOC(=O)C1CC(=O)c2cc(OC)c(OC)cc2C1` (configuration not stated), the growth in assay [1] was 115%; in assay [2], 123%; in assay [3] it was 114%; in assay [8], 95.7%; in assay [5], 95.5%; in assay [7], 101%. For the same molecule, in assay [6], the growth was 103%.

With `COc1ccc(/C=N/C2=C(C#N)C(c3ccccc3[N+](=O)[O-])c3ccc4ccccc4c3O2)cc1` (configuration not stated), the growth in assay [1] is 79.4%; in assay [2], 92.8%; in assay [3], 98.5%; in assay [8] it was 56.4%; in assay [5] it was 83.3%; in assay [7], 106%. Moreover, the growth in assay [6] was 95.9%.

With `NS(=O)(=O)c1cccc(NC(=O)C(=O)C2C(=O)Nc3ccccc32)c1` (configuration not stated), the growth was 112% in assay [1]; 109% in assay [2]; 96.8% in assay [3]; 109% in assay [8]; 93.3% in assay [5]; 104% in assay [7]. The growth in assay [6] is 103%.

On to `COc1cccc(-c2nc3occn3c2-c2ccnc(NCCCNS(=O)(=O)c3cccc(F)c3)n2)c1`, for which the growth in assay [1] is 29.3%; in assay [2], 96.1%; in assay [3], 63.2%; in assay [8] it was 78.1%; in assay [5] it was 82%; in assay [7], 127%. Also, in assay [6], the growth was 92.6%.
